# Reference: PubChem BioAssay (NCATS)
# Values joined by “and” are separate entries in the source; they are usually repeats but may differ in a detail not shown here. Equal values may be shown once. Results filed as inconclusive are left out. Active and inactive are the calls of the source. Calls follow the shape of the full dose curve.
# Experiment: Primary qHTS to identify inhibitors of SARS-CoV-2 cell entry (AID 1645846); also: nearly all actives have a fitted effect of over 45% in size
# Details: SARS-CoV-2 pseudovirus cell entry assay, luminescence; activity change, negative = inhibition: at 57.1 µM (top of the series) unless noted; series mostly up to 57.1 µM
# Description: Assay Provider: Wei Zheng, Ph.D.
# National Center for Advancing Translational Sciences, National Institute of Health, Rockville, MD.
# SARS-CoV-2 spike protein, within the viral envelope, mediates viral attachment and infection of host cells. The SARS-CoV-2 spike protein specifically binds to the host receptor ACE2 (Angiotensin-converting enzyme 2). This interaction promotes endocytosis of the viral particle, additional events lead to viral-host cell membrane fusion and release of the viral contents, allowing viral replication.
# While SARS-CoV-2 requires BSL-3 facilities for live virus work, pseudotyped partices (PP) that incorporate SARS-CoV-2 spike proteins without replication elements could facilitate studies on viral entry mechanisms in a BSL-2 setting. This PP cell entry assay could also enable screening of small molecule compound libraries in BSL-2 setting to identify inhibitors of SARS-CoV-2 cell entry.
# PROTOCOL TABLE (format as described by Inglese J, Shamu CE and Guy RK. 2007)
# SEQUENCE No. (e.g., 1, 2, 3, etc.); […] (e.g., Cells, Incubation, Reagent, etc.); VALUE and DESCRIPTION.
# 1. Cells. Seed 1500 HEK293-ACE2 cells (Expi293F with stable expression of human ACE2) in 2 uL/well media (DMEM, 10% FBS, 1x L-glutamine, 1x Pen/Strep, 1 ug/ml puromycin) in white 1536-well assay plates (Greiner #782073).
# 2. Incubation. Incubate at 37C with 5% CO2 overnight (~16 h).
# 3. Compounds. Dispense 23 nL/well compounds in DMSO via pin transfer.
# 4. Incubation. Incubate for 1 hr at 37C 5% CO2.
# 5. Reagent. Dispense 2 uL/well of SARS-CoV-2-S pseudotyped particles. [a] PPs are produced with murine leukemia virus pseudotyping. [b] SARS-CoV-2-S is Wuhan-Hu-1 sequence (BEI #NR-52420) with C-terminal 19 amino acid truncation.
# 6. Centrifuge. […]
# 7. Incubation. Incubate at for 48 hr at 37C 5% CO2
# 8. Centrifuge. Remove supernatant with gentle centrifugation using a Blue Washer (BlueCat Bio).
# 9. Reagent. Dispense 4 uL/well of Bright-Glo Luciferase detection reagent (Promega #E2620).
# 10. Incubation. Incubate for 5 min at room temperature.
# 11. Detection. Read luminescence signal (Viewlux plate reader, PerkinElmer). Data was normalized with wells containing SARS-CoV-2-S PP as 100%, and wells containing bald PP (no fusion protein) as 0%.
# Potency is read from the fitted curve at half-maximal effect.
SMILES,"activity change, negative = inhibition",Potency,outcome
Cc1ccc(C(=O)N(CCCN)[C@@H](c2nc3cc(Cl)ccc3c(=O)n2Cc2ccccc2)C(C)C)cc1,-95.6%,,
COc1cc2nccc(Oc3ccc(NC(=O)Nc4cc(C)on4)c(Cl)c3)c2cc1OC,,14.1 µM (active),
C1Cc2[nH]nc(-c3nn[nH]n3)c2C1,4.96%,,
C=CCNC(N)=S,,,inactive
N#C/C(=C1\SCC(c2ccccc2Cl)S1)n1ccnc1 (stereo not given),,,inactive
OCCn1cc(-c2cnc3nnn(Cc4ccc5ncccc5c4)c3n2)cn1,,,inactive
O=C(O)CNC(=O)CNC(=O)CNC(=O)CSC(=O)c1ccccc1,1.66%,,
O=C(Nc1cccc(C2=NCCN2)c1)Nc1cccc(C2=NCCN2)c1,,,inactive [at 27.1 µM]
Cc1cc(C(=O)NNCc2ccccc2)no1,-26.2% [at 114 µM],,
CCC(=O)N1CCN(c2ccc(-n3c(=O)ccc4cnc5ccc(-c6cnc7ccccc7c6)cc5c43)cc2C(F)(F)F)CC1,-91.2% [at 27.1 µM],,
Cc1ccccc1N=Nc1ccc(N=Nc2c(O)ccc3ccccc23)c(C)c1,-23%,,
C[C@H](CN1CCCC1)C(=O)c1ccc(C(F)(F)F)cc1,-4.68%,,
COc1cc(Nc2ncc3c(n2)-c2ccc(Cl)cc2C(c2c(F)cccc2OC)=NC3)ccc1C(=O)O,-83%,,
O=C(O)CCc1ccc(NCc2cccc(Oc3ccccc3)c2)cc1,-10.2%,,
CN1CCN(c2ccc([N+](=O)[O-])c3no[n+]([O-])c23)CC1,-23.8%,,
C[C@@]12O[C@@H](C[C@]1(O)CO)n1c3ccccc3c3c4c(c5c6ccccc6n2c5c31)CNC4=O,,1.41 µM (active),
S=C(SSC(=S)N1CCCCC1)N1CCCCC1,,1.12 µM (active),
COc1ccc(N(C(=O)Oc2c(C)cccc2C)c2ccnc(Nc3ccc(N4CCN(C)CC4)cc3)n2)c(OC)c1,,,inactive
O=C(Nc1ccccc1-c1cn2c(CN3CCNCC3)csc2n1)c1cnc2ccccc2n1,,7.94 µM (active),
CC(C)(C)c1cc(C(=O)O)c(NC(=O)Nc2ccc3[nH]ncc3c2)s1,,,inactive

SMILES,"activity change, negative = inhibition",Potency,outcome
CSCC[C@@H](NC(=O)[C@@H](Cc1ccccc1)NC(=O)CNC(=O)CNC(=O)[C@@H](N)Cc1ccc(O)cc1)C(=O)O,-0.623%,,
CCCCCCCC(=O)OCC(O)CO (stereo not given),-24.7%,,
CCN1CCN(CC(=O)Nc2ccc(-c3cccc4c(=O)cc(N5CCOCC5)oc34)c3sc4ccccc4c23)CC1,,5.62 µM (active),
CN1C(=O)C(Cc2c[nH]c3ccccc23)NC1=S (stereo not given),,,inactive
CCCCC(CC)COC(=O)/C=C/c1ccc(OC)cc1 (stereo not given),-3.29%,,
CCCn1c(=O)c2[nH]c(C34CC5CC3C[C@@H](C5)C4)nc2n(CCC)c1=O,-12.4%,,
Cc1cn(-c2cc(NC(=O)c3ccc(C)c(Nc4nccc(-c5cccnc5)n4)c3)cc(C(F)(F)F)c2)cn1,-29.3%,,
NC(=O)c1ccc(I)c([N+](=O)[O-])c1,-6.13%,,
O=[N+]([O-])c1ccc([As](=O)(O)O)cc1,1.4%,,
O=S(=O)(CC1CS1)c1ccc(Oc2ccccc2)cc1 (stereo not given),,,inactive
Nc1nc(-c2nn(Cc3ccccc3F)c3ncccc23)nc(N)c1N1CCOCC1,,,inactive [at 27.1 µM]
O=C(Nc1ccc(F)c(C(F)(F)F)c1)Nc1nnc(-c2ccncc2)s1,-21.1%,,
CCN1CCN(C(=O)Cc2ccc(Nc3ncc(F)c(Nc4ccc(C(=O)Nc5ccccc5Cl)cc4)n3)cc2)CC1,,8.91 µM (active),
CCN1CCN(c2cc3c(cc2F)c(=O)c(C(=O)O)cn3C2CC2)CC1,,,inactive
COc1cc2c(cc1OC)CC(=O)N(CCCN(C)C[C@H]1Cc3cc(OC)c(OC)cc31)CC2,-5.42% and -13.8%,,
COc1ccc2cc(CCC(C)=O)ccc2c1,,,inactive
C/C=C(/C)C(=O)O[C@H]1C(C)=C2[C@H]([C@@H]1OC(=O)CCCCCCC)[C@@](C)(OC(C)=O)C[C@H](OC(=O)CCC)[C@@]1(O)[C@H]2OC(=O)[C@@]1(C)O,,22.4 µM (active),
C[C@]12CC[C@H]3[C@@H](CCC4=CC(=O)CC[C@@]43C)[C@H]1CC[C@H]2OC(=O)CCC1CCCC1,-3.52%,,
COc1ccccc1-c1cccc(-c2c(O)c3cc(C#N)c(Cl)cc3[nH]c2=O)c1,-22.8%,,
CCN1C[C@]2(OC(=O)c3ccccc3NC(C)=O)CC[C@H](OC)[C@@]34[C@H]5CC6[C@@H](OC)C[C@](O)(C(C[C@@H]23)[C@@H]14)[C@@]5(O)[C@@H]6OC,1.38%,,
